Screening data (PubChem BioAssay)
The full list was thinned out, with hits kept by preference.
FECH inh: human FECH heme synthesis enzyme inhibition; purified FECH, Ni-mesoporphyrin absorbance 550 nm; calls only at 10 µM (by protocol); actives 3.3% (n = 20,000); P22830;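 active means enzyme reaction rate more than 3 SD below the solvent-only control wells on the same plate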;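 further: lower slope than DMSO wells means FECH inhibition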
Target sequence (P22830 whole entry, looked up): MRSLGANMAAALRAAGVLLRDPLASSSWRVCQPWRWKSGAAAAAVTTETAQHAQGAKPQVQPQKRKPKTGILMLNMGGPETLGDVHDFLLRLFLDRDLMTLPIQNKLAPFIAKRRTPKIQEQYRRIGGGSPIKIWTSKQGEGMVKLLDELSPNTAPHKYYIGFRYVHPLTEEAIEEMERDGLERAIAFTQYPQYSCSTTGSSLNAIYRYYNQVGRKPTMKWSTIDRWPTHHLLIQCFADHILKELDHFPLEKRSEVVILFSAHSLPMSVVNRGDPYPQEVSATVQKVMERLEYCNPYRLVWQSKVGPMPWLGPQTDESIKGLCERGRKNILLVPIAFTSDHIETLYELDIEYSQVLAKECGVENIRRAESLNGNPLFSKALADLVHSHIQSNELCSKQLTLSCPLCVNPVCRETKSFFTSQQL
Numbers without * were called inactive; i = inactive; + = active, no number.

SMILES | FECH inh
CNC(=O)C1CCN(Cc2nc(-c3ccc(OC)c(C)c3C)oc2C)C1 (stereo not given) | i
O=c1cc(CN2CCOCC2)nc2nc(NCc3ccc(Cl)cc3)[nH]n12 | i
CN(Cc1cnc(N)nc1)Cc1nnc(-c2ccccc2)o1 | i
CO[C@H]1CN(C(C)C)C[C@@H]1Nc1ncc(C)c(N(C)C)n1 | i
Cc1ccc(Nc2nc(NCC(C)O)nc3c2cnn3-c2ccccc2)cc1C (stereo not given) | i
Cc1cc(C)cc(Oc2cc(SCC(=O)Nc3ccccc3C)ncn2)c1 | +
Cc1cccc(C)c1NC(=O)CSCc1nc(-c2ccccc2)no1 | i
CNc1nc(N2CCC(Cc3nnc(SC)n3C)CC2)nc2c1CCC2 | +
CSc1nc(NC(C)C(=O)O)c(C#N)c(-c2ccc(C)cc2)n1 (stereo not given) | i
CC(c1ccccn1)N(C)Cc1cccn1S(=O)(=O)c1ccccc1 (stereo not given) | i
Cc1cc2c(cc1O)NC(=O)CC2c1nc(-c2ccc(Cl)cc2)no1 (stereo not given) | i
Cc1ccc2c(c1)NC(=O)C2CC(=O)NCCN1CCCOC1=O (stereo not given) | i
CCc1nc2nc3c(c(=O)n2[nH]1)CCC3 | i
CO[C@H]1CN(C(=O)CCc2c(C)n[nH]c2C)CC[C@H]1N | i
Cc1ccc(NC(=O)NCCn2c(-c3ccncc3)nc3cccnc32)c(C)c1 | +
CCn1ncnc1-c1c(-c2ccccc2)ncn1CC(C)Oc1cccnc1 (stereo not given) | i
CCCC1C=CCN1c1ncnc2sc3c(c12)CCNC3 (stereo not given) | +
O=C1CCS(=O)(=O)N1c1ccc(S(=O)(=O)NCc2ccc(F)cc2)cc1 | i
Cc1ccc(Cl)cc1NC(=O)NCCc1nc2cccnc2n1-c1ccccc1 | i
CCc1c(C)nc2ncnn2c1Sc1ccc(NC(=O)c2cccc(C)c2)cc1 | i
Fc1ccc(CCC2CCCN(CCCn3cnnn3)C2)c(F)c1 (stereo not given) | +
Cc1ccnc(N2CCC(C(=O)NCCc3ccc(S(N)(=O)=O)cc3)CC2)n1 | i
CC(C)CN(CC(C)C)c1ncc(NS(=O)(=O)c2ccc(F)cc2)cc1C(=O)O | i
CCCc1cc(=O)n2[nH]c(CNc3cc(Cl)ccc3C)nc2n1 | +
Cc1ccc(C2=CC(c3ccc(Cl)cc3)n3nc(NC(=O)c4cccc(Cl)c4)nc3N2)cc1 (stereo not given) | i
SMILES | FECH inh
Cc1ccc(NS(=O)(=O)c2ccc(N)c(S(N)(=O)=O)c2)cc1Cl | i
Cc1ccc(-c2nc3cccnc3n2CCNS(=O)(=O)Cc2ccccc2)cc1 | +
Cc1cccc(N(Cc2nc3nc(C)cc(C)n3n2)C(=O)c2ccc(F)cc2)c1 | +
CC(C)OCCCNC(=O)c1ccc(CN2C(=O)CCn3nc(-c4ccccc4)cc32)cc1 | i
O=C(Nc1cccc(Cl)c1)c1nc(N2CCOCC2)c2oc3ccccc3c2n1 | i
O=C(CN1CCN(Cc2ccc(F)cc2Cl)S1(=O)=O)Nc1ccc(F)c(Cl)c1 | i
CC(C)(C)c1ccc(-c2nc3nc(CNc4cccc(C(F)(F)F)c4)cc(=O)n3[nH]2)cc1 | i
O=C(CN1CCCN(Cc2cccc(F)c2)S1(=O)=O)Nc1ccccc1 | i
CC(C)c1nccc(CN2CCN(C)C(C(=O)O)C2)n1 (stereo not given) | i
Clc1ccc(Nc2nc(N3CCN(c4ccccc4)CC3)nc3c2cnn3-c2ccccc2)cc1 | i
Cc1cccc(CN2CCCN(CC(=O)Nc3cc(C)ccc3C)S2(=O)=O)c1 | i
CCCCN(Cc1ccsc1)C(=O)c1occc1C | i
O=C1CC2(CCN(CCc3ccccc3)CC2)CN1 | +
Cc1cc2c(cc1S(=O)(=O)N1CCCC1C(=O)NC1CCCCCC1)OCC(=O)N2 (stereo not given) | i
C/C=C(\C)CN1CCC(OCc2cccnc2)CC1 | i
Cc1ccc(CNc2ccc(C(=O)NCc3cnc(C)cn3)cc2)cc1 | i
Cc1ncc(-c2c(-c3ccccc3)ncn2CCc2cccs2)[nH]1 | +
CC(NC(=O)CCCS(N)(=O)=O)C1=CCCCC1 (stereo not given) | i
COc1ccccc1CNC(=O)c1nc[nH]c1C(=O)N1CCC(C)CC1 | i
COc1ccc(NCc2cc(=O)n3[nH]c(-c4ccc(C(C)(C)C)cc4)nc3n2)c(OC)c1 | i
CC(C)c1cc(C(=O)N2CCC(c3cc(-c4ccco4)n[nH]3)CC2)n(C)n1 | i
CCc1ccc(Cn2c(CNS(=O)(=O)c3ccc(CC)cc3)nc3cccnc32)cc1 | i
COc1ccc(OCc2nc(C(=O)N3CCNCC3c3ccccc3)co2)cc1 (stereo not given) | i
